KB-V1 MDR tox – qHTS assay for MDR1-selective chemotherapeutics: Primary screen using the drug-selected MDR subline cells KB-V1 | KB-V1 MDR cells viability, CellTiter-Glo, 72 h | Potency, µM (series often up to 46.1 µM), usual class: cytotoxic | 3.4% of 400,000 active | AID 1347076, 2019; also: % is scaled to controls: 0 for no effect and ±100 for the full control effect; nearly all actives have a fitted effect of over 60% in size
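Cytotoxicity via CellTiter-Glo luminescence after 72 h compound exposure at 37 degrees C. Cells: drug-selected KB-V1 line, DMEM phenol-red free plus 10% FBS. Compounds tested at multiple concentrations; normalized data fitted to concentration-effect curves.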
MCF10A rerep – A quantitative high throughput screen for small molecules that induce DNA re-replication in MCF 10a normal breast cells | MCF 10A DNA re-replication, Hoechst nuclear intensity, 48 h | Potency, µM (highest dose often 46.1 µM), for the others: top-dose activity, positive = re-replication, most hits filed as activators | 2.9% of 350,000 active | AID 624296, 2012; also: % of control where 0% means no effect; nearly all actives have a fitted effect of over 50% in size
SW480 rerep – A quantitative high throughput screen for small molecules that induce DNA re-replication in SW480 colon adenocarcinoma cells; SW480 DNA re-replication, Hoechst DNA content imaging, 48 h; Potency, µM (highest dose often 46.1 µM), inactives show at the highest dose re-replication activation, most hits filed as activators; 1.8% of 340,000 active; also: % of control where 0% means no effect; nearly all actives have a fitted effect of over 55% in size
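Readout is total intensity of Hoechst-stained nuclei, excited at 405 nm and collected at 500-530 nm. Compound treatment lasted 48 hr at 37 C in 5% CO2 before staining.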
HT1080NT lethal – qHTS for induction of synthetic lethality in tumor cells producing 2HG: qHTS for the HT-1080-NT fibrosarcoma cell line | HT-1080-NT fibrosarcoma viability, CellTiter-Glo ATP luminescence, 48 h | Potency, µM (series often up to 46.1 µM), for inactives: top-dose activity, negative = less viability, most hits filed as cytotoxic | 1.6% of 360,000 active | AID 686970, 2013;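 also: NT is the 2HG producing partner of a matched IDH1 knockdown line; 0% = DMSO-treated cells and -100% = media-only wells without cells; nearly all actives have a fitted effect of over 55% in size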
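Compounds were tested in concentration-response format on HT-1080-NT cells for 48 hours at 37 degrees C. Cell viability came from CellTiter-Glo luminescence; curves were classified by r2, response magnitude and activity.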
HT1080 IDH1KD tx – qHTS for induction of synthetic lethality in tumor cells producing 2HG: qHTS for the HT-1080-IDH1KD cell line | HT-1080 IDH1 knockdown viability, ATP luminescence, 48 h | Potency, µM (titrated, usually from 46.1 µM), for inactives: at the highest dose activity, negative = toxicity, usual class: cytotoxic | 2% of 360,000 active;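 also: 0% = DMSO wells and -100% = cell-free medium wells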
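Luminescent ATP read-out (CellTiter-Glo, 10 min at room temperature) after 48 h compound exposure at 37 °C gave viability of IDH1-knockdown HT-1080 cells. Activity was normalised to DMSO and cell-free wells, then fitted as concentration-response curves.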
KB-3-1 cytotox – qHTS assay for MDR1-selective chemotherapeutics: Primary screen using the parental adenocarcinoma cell KB-3-1 | KB-3-1 viability, CellTiter-Glo ATP luminescence, 72 h | Potency, µM (titrated, usually from 46.1 µM), usual class: cytotoxic | 1.4% of 400,000 active; also: % is scaled to controls: 0 for no effect and ±100 for the full control effect; nearly all actives have a fitted effect of over 60% in size
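72 h, 37 °C compound treatment of KB-3-1 parental cells; CellTiter-Glo added, 10 min, luminescence read. Data corrected against DMSO-only plates and normalized before curve fitting.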
Starred values were filed as active, the others as inactive; i = inactive; ? = inconclusive; nt = no result given; ! = a repeat was not active; [ ] = dose if it differs, or a comment. In the library only some 7.9% were active in any assay of this set; here they are far more common. Calls follow the shape of the dose curve; as a rule, active = well fitted curve in the direction sought with a large enough effect; inconclusive = small, poorly fitted or top-dose-only effect, or another doubt; inactive = no such curve, though single readings can be large; an effect the other way counts as inactive or inconclusive. Potency is read from the fitted curve at half-maximal effect.

SMILES	KB-V1 MDR tox	MCF10A rerep	SW480 rerep	HT1080NT lethal	HT1080 IDH1KD tx	KB-3-1 cytotox
COC(=O)CCC(=O)N1CCC(Oc2cccc(C(=O)NCc3ccccn3)c2)CC1	i	nt	nt	0.5%	-0.1%	i
Cn1cc([C@]2(O)C(=O)Nc3ccccc32)c2ccccc21	i	nt	nt	5.1%	7.3%	i
N#Cc1c(Nc2ccc(Cl)cc2)s[nH]c1=O	i	18.4µM*	?	-5.7%	?	i
CC(C)(C)c1cc(C(=O)NNc2cc(C(F)(F)F)ccc2Cl)n(Cc2ccccc2)n1	?	20.6µM*	5.1%	?	?	?
C/C=C1\NC(=O)[C@H](CC(N)=O)N(C)C(=O)C([C@@H](C)O)NC(=O)C(CCCc2ccc(OC)cc2)NC(=O)[C@H](C(C)C)NC(=O)/C(=C\C)NC(=O)[C@H](O)[C@@H](C[C@@H](O)CCCCCCC)NC(=O)[C@H](C)NC(=O)CN(C)C(=O)[C@H](CCC(N)=O)NC1=O (stereo not given in full)	i	18.4µM*	?	-29.4%	?	16.4µM*
COc1ccc(C2=NOC(C(=O)NCc3ccccc3)C2)cc1 (stereo not given)	7.31µM*	0.366µM*	2.59µM*	2.51µM*	2.24µM*	7.31µM*
C=CCN(c1ccccc1)S(=O)(=O)c1cccc(C(=O)NC2CCN(Cc3ccccc3)CC2)c1	?	?	?	-5.3%	-14.8%	20.6µM*
COc1ccccc1N1CCN(c2ncnc3c2oc2ccccc23)CC1	6.51µM*	3.26µM*	20.6µM*	?	?	5.8µM*
Cc1cc(Oc2nc3ccccn3c(=O)c2/C=C(\C#N)C(=O)NC2CCS(=O)(=O)C2)ccc1Cl (stereo not given)	i	-23.0%	?	?	?	i
O=C(NCCN1CCCCC1)c1ccc(Cn2c(SCc3ccc(F)cc3)nc3cccnc32)cc1	i	nt	nt	nt	nt	i
CSC[C@H]1CN(c2ccc(Br)cc2)C(=O)[C@@H]1CC(=O)Nc1ccc(Br)cc1	?	nt	nt	-9.1%	-12.5%	i
COc1cc2c(cc1OC)C(c1ccc(-c3cc(Cl)ccc3Cl)o1)=NCC2	5.17µM*	?	16.4µM*	-6.7%	-6.6%	?
O=C(N/N=C/c1ccc(Cl)c([N+](=O)[O-])c1)c1cc(-c2ccc3c4c(cccc24)CC3)n[nH]1	?	?	?	5.17µM*	8.2µM*	?
CCOC(=O)N1CCN(C(=O)C2CCN(S(=O)(=O)c3cc(Cl)ccc3Cl)CC2)CC1	?	3.0%	-3.3%	0.5%	2.4%	i
O=c1[nH]c(/C=C/c2ccccc2Cl)nc2ccccc12	i	15.6%	18.4µM*	-3.3%	-1.1%	?
COC(=O)C1=CN(c2ccc(C(C)(C)C)cc2)C(N)=C(C#N)C1c1cccc2ccccc12 (stereo not given)	i	nt	nt	?	?	?
CCCOc1ccc(NC(=O)CC2C(=O)N(CC)C(=S)N2CCNC(C)=O)cc1 (stereo not given)	i	?	23.6%	9.0%	6.0%	i
CCCc1cc(=O)[nH]c(SCc2nc3ccc([N+](=O)[O-])cc3[nH]2)n1	i	7.2%	17.6%	9.2µM*	14.6µM*	?
Cc1nc2c(o1)C(=O)c1ccccc1C2=Nc1ccccc1	3.26µM*	6.51µM*	4.11µM*	5.8µM*	2.91µM*	4.61µM*
CC1=CC(C)(C)N2C(=O)C3(SCC(=O)N3c3ccc(F)cc3)c3cc(C)cc1c32 (stereo not given)	16.4µM*	8.1%	13.0%	-16.1%	-4.4%	?
COc1ccc(-c2noc(-c3cccs3)n2)cc1OC	?	-19.2%	-17.5%	-4.6%	-2.6%	?
Cc1cccc2cc3c(N)c(C#N)sc3nc12	1.46µM*	?	?	18.7%	17.1%	?
Cc1ccccc1OCC(=O)Nc1ccc2c(c1)n(C)c(=O)n2C	13µM*	5.1%	-20.5%[1.84 µM]	0.2%	-17.3%	i
CCCCc1c(-c2cccc(F)c2)ncn1CCc1ccccc1OC	11.6µM*	nt	nt	?	?	?
O=C(NCCN1CCC(n2c(=O)[nH]c3ccccc32)CC1)c1cccc(F)c1	i	nt	nt	13.2%	-10.3%	?
SMILES	KB-V1 MDR tox	MCF10A rerep	SW480 rerep	HT1080NT lethal	HT1080 IDH1KD tx	KB-3-1 cytotox
N#Cc1ccc(C(=O)NC(=S)N2CCOCC2)cc1	i	0.5%	4.5%	0.8%	1.1%	i
O=C(Nc1ccc(Cl)cc1C(=O)NCC1CCCO1)c1ccco1 (stereo not given)	8.2µM*	?	-3.3%	0.9%	-0.6%	?
O=C(Nc1ccncc1)c1ccc(Cl)c(S(=O)(=O)N2CCc3ccccc32)c1	?	?	-339.8%	?	?	?
C(=C\c1c[nH]c2ccccc12)/c1ccnc2ccccc12	i	nt	nt	nt	nt	i
CCOC(=O)c1cccc(NC(=O)C2(S(=O)(=O)c3ccc(C)cc3)CC2)c1	18.4µM*!	-0.1%	-8.1%	5.3%	-7.6%	i
Cc1ccc(CNC(=O)c2ccc3c(O)c(S(=O)(=O)c4ccccc4)c(=O)[nH]c3c2)cc1	?	nt	nt	nt	nt	i
CCCCNC(=O)CSc1nc2cc(OC)c(OC)cc2c(=O)n1Cc1ccc(OC)cc1	2.06µM*	5.5%	-4.5%	11.0%	15.4%	i
CCN(CC)CCCN(C(=O)c1ccccc1F)c1nc(-c2ccc(OC)cc2)cs1	?	?	?	18.4µM*	?	i
Cc1ccc(C)c(CN2CCCN(Cc3ccccc3C)S2(=O)=O)c1	i	nt	nt	nt	nt	i
Cc1cccc(OCCN2C(=O)c3ccccc3C2=O)c1	?	3.3%	-45.9%	4.2%	3.7%	i
COc1ccc(-c2ccc3c(c2)C2CC3CCN2)cc1 (stereo not given)	i	20.6µM*	27.1%	3.5%	0.8%	i
CC(=O)n1nc(-c2cccc(C)c2)nc1SCC(=O)Nc1ccccc1	i	20.6%	-2.6%	-0.5%	-7.4%	i
O=C(Nc1ccccc1Cl)O/N=C/c1ccc(F)cc1	i	-5.1%	-9.6%	9.8%	0.8%	i
CCOC(=O)Cn1c(=O)n(CC2CCCO2)c2nc(-c3ccc(C)cc3)nc(C(N)=O)c21 (stereo not given)	?	nt	nt	nt	nt	i
Cc1cc(Nc2ccc(F)cc2)n2c(nc3ccccc32)c1C#N	i	nt	nt	nt	nt	i
Cc1ccc(/C=C2/Sc3ccc(C(=O)N4CCN(c5ccccn5)CC4)cc3NC2=O)cc1	i	8.2µM*	19.7%	-0.7%	3.3%	i
CCCS(=O)(=O)N1CC(=O)N(c2cccc(Cl)c2)C(C)(C(=O)NC2CCCCC2)C1 (stereo not given)	i	nt	nt	nt	nt	i
COc1ccc(CCCc2nnc(SCC(=O)Nc3ccc(C)cc3)o2)cc1C	i	nt	nt	nt	nt	i

Assay outcomes (PubChem)
